The values below come from PubChem BioAssay (NCI).

About 83,000 compounds went through this panel and 20% of them were active in at least one assay; those are over-represented in the sample as a whole.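 48-hour exposure, single concentration, 96-well plates; percent growth endpoint where 0 means no net growth. Active: below 10.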 A number with no mark means an inactive call. The source made the active and inactive calls.

The test system of this assay is HL-60(TB) leukemia. Description: NCI-60 one-dose screen, 48 h (100 = growth as untreated, 0 = no growth, -100 = all killed). The note with it: 10 µM unless noted.
In the case of `NC(=NCCCOc1ccc(F)cc1)Nc1ccc(Cl)cc1`, the growth is 72%. In the case of `O=C1N=c2ccccc2=C1c1sc(=S)n(C2CC(=O)N(c3ccc(Cl)cc3)C2=O)c1O` (stereo not drawn) it was 101%.

As to `COc1cccc(-c2nc3sccn3c2-c2ccnc(NCCNS(=O)(=O)c3ccccc3)c2)c1`, the growth was -18.1% (active). With `COC(=O)[C@@H]1[C@H](O)[C@H](C)[C@H](O)[C@H](C)/C=C\C=C(C)C(=O)Nc2c(C)c(OC(C)=O)c3c(c2O)C(=O)C(C)=C2OCOC(=C23)C(C)=C[C@@](C)(O)[C@H](O)[C@@H](C)[C@H]1OC(C)=O`, the growth was 119%. In the case of `CNc1ncc(-c2ccc(C(F)(F)F)cc2)c(NC2CCCCCC2)n1` it was 57%. `OC1CSSC1Cn1cnc2c(Nc3ccc(OCc4cccc(F)c4)c(Cl)c3)ncnc21` (stereo not drawn): the growth is -29.3% (active). Turning to `Fc1ccc(/C=C/[C@@H]2C[C@@H](F)CCO2)cc1`, the growth is 56.1%. As for `C#C[C@]1(O)CC[C@H]2[C@@H]3CC[C@H]4CC(F)(F)CC[C@]4(C)[C@H]3CC[C@@]21C`, the figure is 107%.

For the compound `O=C1CS/C(=N/c2nnc(-c3ccc(O)cc3)s2)N1`, the growth was 98.8%. For the compound `Cc1ccc(-c2nc([P+](c3ccccc3)(c3ccccc3)c3ccccc3)c(Nc3ccccc3)o2)cc1`, the growth was -48.4% (active). As for `COc1ccc(C2C=C(c3ccc(Cl)cc3)N=C3SC=CN32)c(Br)c1` (stereo not drawn), the figure is 92.9%; as for `COc1cc(Nc2ccnc(N3CCN(c4ccnc5cc(Cl)ccc45)CC3)n2)cc(OC)c1`, -23.7% (active). Take `O=C1CC(c2cccc(F)c2)c2c(n[nH]c2-c2ccc(Cl)cc2)N1` (stereo not drawn): the growth is 97.3%.
